In PubChem BioAssay (NCI):
Several values for one entry are separate records, joined by “and”; a condition that tells them apart may be missing. Equal values may be shown once. The panel holds about 83,000 compounds, 20% with a hit somewhere; the sample as a whole holds those more often.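 Cell lines were cultured in 96-well plates, exposed to a single compound concentration, and assessed for percent growth 48 hours later.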 Activity calls are given as the source filed them. Rule for the calls: active = growth percent below 10; inactive = the rest.

The compounds below were run on MDA-MB-468 breast (assay: NCI-60 one-dose screen, 48 h (100 = growth as untreated, 0 = no growth, -100 = all killed)). Conditions: 10 µM unless noted.

Row | Structure (SMILES) | growth
1 | Cn1cc(-c2csc(-c3cn(C)c4ccc(F)cc34)n2)c2cnccc21 | -49.2% (active)
2 | CC(C)(C)n1cc(-c2ccnc(NCCCNS(=O)(=O)c3ccc(C(F)(F)F)cc3)c2)c(-c2cccc(F)c2)n1 | 98.6% (inactive)
3 | CCCCOc1ccc(/C=C2/SC(N3CCOCC3)=NC2=O)cc1OCC | 97.8% (inactive)
4 | N#Cc1c(-c2ccc(Cl)cc2)nc(N=Nc2c(O)[nH]c3ccc(Cl)cc23)nc1N1CCOCC1 | 90.8% (inactive)
5 | CCOc1ccccc1Cn1ccnc1CCc1c(Cl)c(O)cc(O)c1C(=O)OC | 106% (inactive)
6 | COc1cc(NCc2cn(-c3ccc(C(=O)O)cc3)nc2-c2ccc(C(=O)O)cc2)cc(OC)c1OC | 102% (inactive)
7 | c1ccc([P+](CCC[P+](c2ccccc2)(c2ccccc2)c2ccccc2)(c2ccccc2)c2ccccc2)cc1 | 23.7% (inactive)
8 | N#CSc1cc(S(N)(=O)=O)ccc1N | 105% (inactive)
9 | C=C1C(=O)O[C@H]2[C@H]1CC/C(COC(=O)NCc1ccc(Cn3c(=O)sn(CCCCC)c3=O)cc1)=C\CC[C@@]1(C)O[C@@H]21 | 3.66% (active)
10 | O=C(O)c1ccc2cccnc2c1O | -31.1% (active)
11 | CCCCCCCCCCC(CN(CC)CC)C(O)c1ccccc1 (stereo not given) | -61.2% (active)
12 | CC(=O)Nc1nc(C(=O)N2N=C(C)/C(=C/c3ccccc3)C2=O)cs1 | 103% (inactive)
13 | CS(=O)(=O)c1ccc(-c2nc3ccccn3c2C=Nc2ccc(Cl)cc2)cc1 | 98.1% (inactive)
14 | Cc1cc(=O)[nH]c(NN=C2CCCC2)n1 | 116% (inactive)
15 | Cc1nnc(NC/C=C/c2ccccc2)s1 | 106% (inactive) and 92% (inactive)
16 | CC(C)(C)c1ccc(Cn2cc(CSc3nc4ccccc4s3)nn2)cc1 | 93.6% (inactive)
17 | CC1(C)C(=O)/C(=C\c2cccnc2)C[C@]2(C)[C@H]3CC[C@@H]4[C@H]5[C@H](C(=O)/C=C/c6cccnc6)CC[C@]5(C(=O)O)CC[C@@]4(C)[C@]3(C)CC[C@@H]12 | -46.4% [100 µM] (active)
18 | CSc1nnc(-c2cc3c([nH]c4ccccc43)c(-c3cccc(O)c3)n2)n1-c1ccc(C)cc1 | 20.4% (inactive)
19 | CC(=O)c1c(C)nc(-c2cc(C)cc(Cl)c2)nc1-c1cccc(Oc2ccccc2)c1 | 60.8% (inactive)
20 | CN1CCN(Cc2ccc(NC(=O)c3cncc(C#Cc4[nH]nc5ncncc45)c3)cc2C(F)(F)F)CC1 | 58% (inactive)

Row | Structure (SMILES) | growth
21 | COc1nc2ccccc2cc1/C=[N+](\[O-])c1ccccc1 | 88.6% (inactive)
22 | CCCN(CCC)CC(O)COc1ccccc1C(=O)Nc1ccccc1 (stereo not given) | 85.9% (inactive)
23 | C=COC(=O)CCCCCCCCC | 100% (inactive)
24 | CN(C)c1ncc(-c2ccc(C(F)(F)F)cc2)c(NC2CCCCCC2)n1 | 29.5% (inactive)
25 | COc1ccc(OC)c(C(=O)c2oc3ccc(Br)cc3c2N)c1 | 23.6% (inactive)
26 | COc1cccc(NC(=O)c2sc3nc(C)c(C(C)=O)cc3c2N)c1 | -14.8% (active)
27 | Cc1ccccc1-c1cc(-c2ccc(Br)s2)[nH]c(=O)c1C#N | 96.4% (inactive)
28 | COc1ccc(Cn2c(SC)nc(=O)n(Cc3ccc(Cl)cc3)c2=O)cc1 | 107% (inactive)
29 | Cc1cc(CO)c(O)c(CO)c1 | 106% (inactive)
30 | COc1ccc(C2=NN3C(C2)c2cc(Br)ccc2OC3c2ccncc2)cc1 (stereo not given) | 103% (inactive)
31 | Cc1cccc(NC2=C(Cl)C(=O)c3nc(C)ccc3C2=O)c1 | -81.1% (active)
32 | CC(=O)Nc1cccc(Nc2nc(N[C@@H](C)c3ccccc3)c3ccccc3n2)c1 | -39.8% (active)
33 | CCN(CC)c1ccc(/C=N/NC(=O)c2ccc(Nc3ccnc(C(F)(F)F)c3)cc2)c(O)c1 | 8.37% (active)
34 | Cc1ccc(C2Oc3ccccc3C3CC(c4cccs4)=NN32)cc1 (stereo not given) | 109% (inactive)
35 | COC(=O)CCC1=C(C)/C(=C/c2[nH]c(-c3ccc[nH]3)cc2OC)N=C1C | 45.2% (inactive)
36 | COc1ccccc1/C=C1\COc2ccc(-c3ccccc3)cc2C1=O | 3.14% (active)
37 | CCOC(=O)C#Cc1c(C(=O)OCC)nnn1[C@@H]1O[C@H](COC)[C@@H](OC)[C@H]1OC | -20.5% (active)
38 | CCC/C=C(/C(C)=O)C(=O)OCC | 88.3% (inactive)
39 | CNCCCn1c2c(c3ccc(Cl)cc3c1=O)C(=O)c1cc(OC)cnc1-2 | 67.2% (inactive)
40 | COc1cccc(-c2nn(-c3ccccc3)cc2-c2ccnc(NCCCNS(=O)(=O)c3ccc(Cl)cc3)c2)c1 | 25.6% (inactive)
